POLK inh: DNA polymerase kappa (human) inhibition. 400,000 compounds, 0.53% hits. purified Pol kappa, fluorescent DNA synthesis assay, 10 min. Q9UBT6. Potency, µM (doses to about 107 µM), for inactives: at the top dose activity, negative = inhibition, usual class: inhibitors; note: potency is the fitted concentration of half-maximal effect; % is set by controls: 0 for no effect and ±100 for the full control effect
Target sequence (Q9UBT6 whole entry, looked up): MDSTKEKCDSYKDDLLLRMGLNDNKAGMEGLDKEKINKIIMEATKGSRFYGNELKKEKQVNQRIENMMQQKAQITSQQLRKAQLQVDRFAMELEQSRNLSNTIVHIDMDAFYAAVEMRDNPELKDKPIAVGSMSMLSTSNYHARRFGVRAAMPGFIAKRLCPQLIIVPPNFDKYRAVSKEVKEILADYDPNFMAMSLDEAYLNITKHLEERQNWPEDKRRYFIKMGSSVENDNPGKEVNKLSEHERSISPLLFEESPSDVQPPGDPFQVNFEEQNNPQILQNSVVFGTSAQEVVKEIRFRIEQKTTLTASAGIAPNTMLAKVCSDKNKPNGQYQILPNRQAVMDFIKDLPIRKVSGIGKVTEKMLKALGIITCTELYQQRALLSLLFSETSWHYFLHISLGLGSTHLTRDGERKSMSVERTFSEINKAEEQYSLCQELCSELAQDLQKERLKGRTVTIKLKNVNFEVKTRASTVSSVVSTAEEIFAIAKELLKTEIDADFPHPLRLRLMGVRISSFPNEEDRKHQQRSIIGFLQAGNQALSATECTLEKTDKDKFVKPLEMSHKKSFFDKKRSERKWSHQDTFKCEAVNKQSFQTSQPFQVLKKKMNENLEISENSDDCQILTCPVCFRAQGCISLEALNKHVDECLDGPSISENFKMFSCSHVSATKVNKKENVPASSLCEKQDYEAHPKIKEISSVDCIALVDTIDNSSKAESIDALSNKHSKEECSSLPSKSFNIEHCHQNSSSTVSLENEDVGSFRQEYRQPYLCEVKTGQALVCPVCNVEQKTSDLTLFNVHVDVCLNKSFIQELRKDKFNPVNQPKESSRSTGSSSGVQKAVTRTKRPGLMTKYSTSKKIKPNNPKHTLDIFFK
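Fluorescent qHTS in 1536-well format: enzyme (10 nM) and compound sat 15 min at room temperature before 50 nM substrate (final) was added. Signal taken at 0 and 10 min; no-enzyme buffer wells were negative controls.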
Pol iota inh: blocks human DNA polymerase iota activity; Q9UNA4; Pol iota fluorescent replication assay, 10 min; Potency, µM (titrated, usually from 115 µM), for inactives: top-dose activity, negative = inhibition, actives largely listed as inhibitors; 390,000 compounds, 1% hits; AID 588590; note: potency is the fitted concentration of half-maximal effect
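Fluorescent replication assay read twice, at 0 min and 10 min after adding 50 nM (final) substrate. Enzyme (10 nM) and compounds were first incubated 15 min at room temperature; enzyme-free buffer wells were negative controls.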
12-LOX inh: blocks human arachidonate 12S-lipoxygenase | AID 1671190 | P18054 | purified 12hLO, xylenol orange hydroperoxide absorbance | 580,000 compounds, 1.1% hits | Potency, µM (doses to about 108 µM), inactives show at the top dose activity change, negative = inhibition, usual class: inhibitors; note: potency is the fitted concentration of half-maximal effect; % is set by controls: 0 for no effect and ±100 for the full control effect
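Purified human 12hLO at 150 nM in 25 mM Hepes, 0.01% Triton X-100, pH 7.0, preincubated 15 min at room temperature with compound. Reaction started with 40 uM arachidonic acid, 30 min at room temperature. Hydroperoxide measured by Fe-xylenol orange, 573/405 nm absorbance ratio.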
POLH inh: blocks human DNA polymerase eta activity. Potency, µM (top dose mostly 114 µM), for the others: top-dose activity change, negative = inhibition, hits mostly inhibitors. AID 588591. 390,000 compounds, 1.2% hits. recombinant Pol eta, fluorescent DNA replication assay; note: potency is the fitted concentration of half-maximal effect; % is set by controls: 0 for no effect and ±100 for the full control effect
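Pol eta (10 nM) was preincubated with compounds for 15 min at room temperature, after which fluorescent replication substrate (50 nM final) was added to start the reaction. Fluorescence was read kinetically at 0 and 10 min.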
POLB inh: inhibitors of human DNA polymerase beta; P06746; Pol beta primer extension/strand displacement, fluorescence kinetic; Potency, µM (top dose mostly 114 µM), without a hit: at the highest dose activity change, negative = inhibition, actives largely listed as inhibitors; 340,000 compounds, 1.3% hits; AID 485314; note: potency is the fitted concentration of half-maximal effect; % is set by controls: 0 for no effect and ±100 for the full control effect
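Pol beta (10 nM) was preincubated with compound for 15 min at room temperature. The reaction was then started with 50 nM substrate and read immediately and after a further 10 min at room temperature.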
PI5P4Ka inh: inhibitors of human PI5P4K alpha; P48426; PI5P4Kalpha enzyme, ADP-Glo luminescence, 60 min; hits give low values; max response, %; 330,000 compounds, 1.2% hits; active = max response of -50% or lower; inconclusive = between -30% and -50%; inactive = -30% or higher; note: value at the top dose of about 77 µM; % is set by controls: 0 for no effect and ±100 for the full control effect
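Enzyme plus substrate dispensed, test compounds pinned in, then ATP (5 microM final) added. After 60 min at RT, ADP-Glo reagent 1 for 45 min and reagent 2 for 30 min preceded luminescence imaging.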
* hit, by the source's call; ? = inconclusive; · = no result shown; [ ] = remark or other dose. Rows were chosen to be rich in hits. Some 2.9% of all compounds tested hit in one or more screens of this group. Unless noted, calls come from the whole dose curve; as a rule, active = well fitted inhibition curve with a large enough effect; inconclusive = small, poorly fitted or top-dose-only effect, or another doubt; inactive = no such curve, though single readings can be large or run the other way.

SMILES	POLK inh	Pol iota inh	12-LOX inh	POLH inh	POLB inh	PI5P4Ka inh
O=C(NS(=O)(=O)Nc1ccccc1)C1=C(N2CCCC2)COC1=O	-17%	-20%	16µM*	-7%	·	3
Cc1ccc(Nc2ccnc(N3CC4CCC(C3)N4CC(F)(F)F)n2)cc1	·	·	7%[6.33 µM]	·	·	·
CCOc1cc(NC(=S)Nc2ccccc2OC)c(OCC)cc1NC(=O)c1ccccc1C	-13%	7%	45µM*	-4%	?	1
CS(=O)(=O)c1ccc(Cl)c(NC(=O)C2CC(=O)N(Cc3ccco3)C2)c1 (centres undefined)	?	79µM*	-31%	-26%	·	1
O=S(=O)(Nc1nc2ccccc2nc1Nc1cccc(S(=O)(=O)N2CCCCC2)c1)c1ccccc1	-16%	?	-17%	89µM*	?	-16
CCCNC(=O)C(=O)NC1CCC(C(C)(C)CC)CC1 (centres undefined)	·	·	16%	·	·	·
CC(C)CNc1nc(-c2ccc3c(c2)CCC(=O)N3)cs1	·	·	13µM*	·	·	·
Cc1ccsc1C(=O)N1CCC2(CC1)NC(=O)N(c1ccc(F)cc1)N2	·	·	2.2µM*	·	·	·
N#Cc1ccccc1N1CCN(c2ccccc2)CC1	·	·	0%	·	·	·
CCOC(=O)c1sc(Nc2nc3cc4c(cc3s2)OCO4)cc1C	-5%	11%	-12%	?	35µM*	8
Cc1cccc(C)c1CC(=O)N1CCOCC1	-10%	129%	-55%	-11%	2%	-8
CNC(=O)c1ccc2nc(-c3ccco3)c(-c3ccco3)nc2c1	8.9µM*	8.9µM*	·	·	·	·
Cc1cc(C(=O)OCC(=O)Nc2ccc(S(=O)(=O)N3CCOCC3)cc2)c(C)o1	-8%	3%	-3%	3%	16%	6
Cc1cc(=O)oc2cc(OCC(=O)N(C)C)c(Cl)cc12	·	·	6%	·	·	·
CCN(CC)CC(=O)Nc1cccc2c1C(=O)c1ccccc1C2=O	3%[60.1 µM]	?	-16%	1%	5%	1
CC(=O)NC(CCc1ccc(Cl)c(Cl)c1)c1cccc(O)c(=O)c1 (centres undefined)	·	·	40µM*	-3%	·	0
O=[N+]([O-])c1ccccc1C(=Nc1ccccc1)c1c(O)cc(O)cc1O	·	·	45µM*	-2%	·	-19
CCCCCSc1nc2c(c(=O)[nH]c(=O)n2C)n1CCCc1ccccc1	·	·	-1%	·	·	·
Nc1n[nH]c(=S)n1-c1ccc(Cl)cc1	10%	-1%	?	2%	-24%	-54*
CCOC(=O)C1=C(NC(=S)NC(=O)c2ccccc2)c2ccccc2CC1C(C)C (centres undefined)	-10%	?	?	?	-12%	-1
CC(=O)c1cccc(NC(=O)CC2SC(c3cc4ccccc4oc3=O)=NC2=O)c1 (centres undefined)	·	·	2%	·	·	·
O=C(c1cccc(F)c1)N1CCC2(CC1)NC(=O)N(Cc1ccc(F)cc1)C2=O	·	·	17%	·	·	·
COc1ccccc1NC(=O)c1c(C)nc2ccccc2c1C(=O)O	-12%	-3%	14µM*	-6%	17%	3
CCOC(=O)NC1(NC(C)C)Oc2ccccc2O1	11%	?	25µM*	-15%	5%	-4
CCc1nn(CC(=O)NCCCN(CC)CC)c(=O)c2cc3sc(C)cc3n12	-11%	54%	0%	-19%	27%	6
SMILES	POLK inh	Pol iota inh	12-LOX inh	POLH inh	POLB inh	PI5P4Ka inh
Cc1sc2nc(SCC(=O)Nc3c(C)n(C)n(-c4ccccc4)c3=O)n(C)c(=O)c2c1C	-27%	?	-12%	?	20µM*	·
CCN(CC)C(=S)SCc1nc2ccccc2s1	·	·	0%	·	·	·
CC(=O)N/N=C/C1=CCC2CC1C2(C)C (centres undefined)	-12%	5%	0%	-3%	12%	5
Cc1nc(CCNC(=O)C2CNCCO2)sc1C (centres undefined)	·	·	8.9µM*	·	·	·
COc1ccc(N2Cc3cccc(C(=O)Nc4ccc(C)c(C)c4)c3C2=O)cc1	-27%	?	-11%	-24%	11µM*	·
Cc1cc(C)cc(NC(=O)C2CCN(S(=O)(=O)c3ccc4c(c3)NC(=O)C(C)S4)CC2)c1 (centres undefined)	-8%	36%	-1%	-26%	-1%	0
COc1cccc(C(=O)/C(=C/c2cccs2)c2nc3ccccc3o2)c1	·	·	-9%	·	·	·
C=C1c2cccc(O)c2C(=O)C2C(=O)[C@]3(O)C(=O)C(C(N)=O)C(=O)[C@@H](N(C)C)[C@@H]3[C@@H](O)[C@H]12 (some centres undefined)	?	1.3µM*	?	?	·	-71*
Clc1cccc(CN2CCSCC2)c1	-15%	-11%	0.35µM*	-8%	-1%	-2
COc1ccc(C(=O)COC(=O)Cn2c(C)csc2=O)c(OC)c1	-27%	?	-4%	?	·	?
Cc1ccc(NC(=O)Cn2nc3n(c2=O)CCCC3)cc1	·	·	60%	·	·	·
Cc1nn(-c2ccc(Cl)cc2)c(Cl)c1/C=N/NC(=O)c1ccc(NS(=O)(=O)c2cccs2)cc1	-16%	-4%	-25%	79µM*	·	-66*
O=S(=O)(c1ccc2nc(Nc3ccc(F)cc3)ccc2c1)N1CCCC1	3%	39%	-6%	-12%	2%	·
COc1ccc(N2CC(C(=O)Nc3c(C)nn(C)c3C)CC2=O)c(OC)c1 (centres undefined)	·	·	5%	·	·	·
O=C(O)CN1C(=O)/C(=C\c2ccccc2OCc2ccc(F)cc2)SC1=S	-27%	?	?	?	?	-30
COc1ccc(CNC(=O)CSc2ccsc2[N+](=O)[O-])cc1	?	?	-20%	50µM*	-2%	-50*
CCN(C(=S)Nc1cccc(C)c1)c1ccccc1	-4%	11%	-23%	-17%	6%	-6
CCC(CO)NC(=O)C(=O)Nc1c2c(nn1-c1ccc(F)cc1)CSC2 (centres undefined)	-10%[60.1 µM]	89µM*	-4%	-8%	24%	·
O=C(NCC1CCCO1)c1sc(=S)n2c1[nH]c(=O)c1ccc(C(=O)N3CCCCC3)cc12 (centres undefined)	-26%	?	-24%	-14%	-21%	·
COc1ccc(/C=C2\SC(=O)N(CCC(=O)N3CCCCC3CCO)C2=O)cc1 (centres undefined)	8%	16%	0%	-13%	14%	2
CCCC1=C/C(=C/c2ccc(-c3ccccc3OC)o2)C(=O)O1	-38%	?	?	25µM*	?	?
O=S(=O)(NC1=NCCCCC1)c1ccc2sc(NS(=O)(=O)c3ccc4ccccc4c3)nc2c1	-20%	11µM*	?	?	1%	-28
CCCCC(CC)CN=C(N)NC(N)=NCCCCCCN=C(N)NC(N)=NCC(CC)CCCC (centres undefined)	?	?	?	89µM*	·	-21

Screening results (PubChem)
